The values that follow come from PubChem BioAssay.

The structures appear in SMILES notation. A number with no mark means an inactive call. How the calls were made is not given here.

Pantothenate synthetase (Mycobacterium tuberculosis (strain ATCC 25618 / H37Rv)), sequence (P9WIL5 whole entry, looked up): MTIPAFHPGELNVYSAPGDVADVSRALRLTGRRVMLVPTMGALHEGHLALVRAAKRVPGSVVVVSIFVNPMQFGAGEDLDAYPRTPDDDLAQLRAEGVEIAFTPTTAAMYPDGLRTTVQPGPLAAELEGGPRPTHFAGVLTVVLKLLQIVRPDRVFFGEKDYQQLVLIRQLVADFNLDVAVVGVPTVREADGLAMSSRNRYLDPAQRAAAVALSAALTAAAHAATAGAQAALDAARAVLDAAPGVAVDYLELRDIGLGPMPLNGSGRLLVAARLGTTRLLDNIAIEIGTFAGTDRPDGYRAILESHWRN

The assay has as its target Pantothenate synthetase (Mycobacterium tuberculosis (strain ATCC 25618 / H37Rv)) (UniProt P9WIL5). Kind of assay: Coupled enzyme confirmation of inhibitors against recombinant Mtb PanC (AID 375).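 Further: 0% = full reaction with vehicle and 100% = no enzyme background.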 The conditions noted are these: coupled enzyme assay; at 10 µM, active compounds read high.
As for `O=C(O)c1cccc(S(=O)(=O)N2CCOCC2)c1`, the inhibition (in general, the relative decrease from the control value, in per cent) is 2%.
In the case of `COc1ccc2cc([C@H](C)C(=O)O)ccc2c1` it was 0%.
`CC(NC(=O)C1CCCN(S(=O)(=O)c2cccs2)C1)c1ccccc1` (configuration not stated): the inhibition was 0%.
Take `CC(C)(C)C1=Nn2c(nnc2-c2n[nH]c3c2CCC3)SC1`: the inhibition was 8%.
Turning to `COc1ccccc1C1N(c2ccc(F)cc2)C(=O)C2CCCN21` (configuration not stated), the inhibition was 0%.
`CC(C(=O)N1CCc2ccccc21)N1CCc2ccccc2C1` (configuration not stated): the inhibition is 3%.
Take `O=C(CSc1nc2ccccc2o1)N1CCN(c2ccc(Cl)cc2)CC1`: the inhibition was 0%.
